The list is not random: actives were taken first. Their share in the collection is about 1.1%.
HTR5A inv ctr: counter-screen for OPRM1-OPRD1 inverse agonists: human HTR5A inverse agonism; HTR5A cell line, luminescence; 0.083% of 340,000 active; inhibition, % at 9.3 µM; P47898; in the data active = inhibition mostly above about 23%, no sharp cut-off; inactive = mostly below about 18%
Target sequence (P47898 whole entry, looked up): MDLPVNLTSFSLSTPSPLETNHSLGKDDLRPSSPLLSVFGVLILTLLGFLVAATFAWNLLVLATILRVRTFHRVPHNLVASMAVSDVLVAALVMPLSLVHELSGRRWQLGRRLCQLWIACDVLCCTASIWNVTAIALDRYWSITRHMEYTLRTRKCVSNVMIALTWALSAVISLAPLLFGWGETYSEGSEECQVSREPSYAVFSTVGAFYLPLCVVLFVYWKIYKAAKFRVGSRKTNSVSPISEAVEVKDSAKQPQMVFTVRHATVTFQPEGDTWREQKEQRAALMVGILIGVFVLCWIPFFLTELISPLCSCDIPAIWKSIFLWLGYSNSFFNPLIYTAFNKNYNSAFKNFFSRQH
OPRM1-OPRD1 ag: agonists of human mu-delta opioid receptor heterodimerization. P35372+P41143. cells, OPRM1-OPRD1 heterodimerization, luminescence. activation, % at 9.3 µM. 0.3% of 340,000 active. AID 504326
A1 inh: inhibitors of the anti-apoptotic protein A1, read as caspase activation. 0.066% of 330,000 active. caspase activation, % (concentration not given with the values). MEF A1-2A-BIM cells, Caspase-Glo 3/7 luminescence, 3 h; percent of clofoctol response, vehicle zero;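 active = over half of replicate activation scores above 10%, or exactly half above 10 with the replicate mean above 10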
HTR5A ag ctr: HTR5A agonism, opioid heterodimer counter-screen; P47898; HTR5A agonist assay, luminescence, cell-based; activation, % at 9.3 µM; 0.61% of 340,000 active; AID 504692; in the data active = activation mostly above about 9.5%, no sharp cut-off; inactive = mostly below about 7.6%
MOR-DOR inv ag: mu-delta opioid heterodimer inverse agonism; cell-based MOR-DOR heterodimer luminescence; inhibition, % at 9.3 µM; 0.21% of 340,000 active; AID 504357; in the data active = inhibition above about 22%, passing the limit was not always enough
MOR-DOR ag conf: OPRM1-OPRD1 heterodimer agonism, confirmation. shares compounds with OPRM1-OPRD1 ag. cells, MOR-DOR heterodimerization, luminescence complementation. activation, % at 9.3 µM. 45% of 830 active. AID 504904
HTR5A ag ctr2: HTR5A agonism, opioid heterodimer counter-screen; HTR5A agonist counterscreen, cell luminescence; 8% of 830 active; activation, % at 9.3 µM; shares compounds with OPRM1-OPRD1 ag; AID 504905; in the data active = activation above about 17%
Numbers stand for hits; i = inactive; nt = no result given. Cut-off read from the data, not from the text of the source, unless noted: active = activation above about 18%; inactive = the rest.

SMILES	HTR5A inv ctr	OPRM1-OPRD1 ag	A1 inh	HTR5A ag ctr	MOR-DOR inv ag	MOR-DOR ag conf	HTR5A ag ctr2
CC1CCCN(C(=O)C2CCN(CC(C)c3ccccc3)CC2)C1 (centres undefined)	i	i	i	i	i	nt	nt
CC(C)(C)n1nnnc1C(c1cccnc1)N1CCN(c2cccc(C(F)(F)F)c2)CC1 (centres undefined)	i	i	i	i	i	nt	nt
COc1ccc(C2Nc3ccccc3C(=O)N2c2ccccc2)cc1CSc1ccccn1 (centres undefined)	i	27.5	i	i	i	27.5	i
CN(c1ccccc1)S(=O)(=O)c1ccc(C(=O)NCc2cccs2)cc1	i	i	i	i	i	nt	nt
COc1ccc(-n2cc(-c3ccccc3)c3c(NN4CCOCC4)ncnc32)cc1	i	i	i	i	i	nt	nt
Cn1c(=N)n(CC(=O)c2ccc(Br)cc2)c2ccccc21	i	34.0	i	i	i	24.9	i
CCOc1ccc(NC(=O)C2CCC(CNc3c(N4CCCCC4)c(=O)c3=O)CC2)cc1 (centres undefined)	i	i	i	i	i	nt	nt
Cc1cccc(C(=O)NNC(=O)c2cc3cc4ccccc4nc3s2)c1	i	22.3	i	i	i	i	i
CCSc1nnc(NC(=O)c2cc(-c3ccccc3O)n[nH]2)s1	i	32.1	i	i	i	i	i
CCOC(=O)C1(CC2CCCCO2)CCN(Cc2ccc(OC)cc2F)CC1 (centres undefined)	i	47.9	i	i	i	59.4	i
COc1ccc(C2Nc3ccccc3C(=O)N2Cc2ccccc2)cc1CSc1ccccn1 (centres undefined)	i	35.3	i	i	i	i	i
COc1ccc(C(CNC(=O)C(C)c2ccc3cc(OC)ccc3c2)N(C)C)cc1 (centres undefined)	i	23.3	i	i	i	55.8	i
CCOC(=O)C1(CCOc2ccccc2)CCN(Cc2cccc(OC)c2)CC1	i	18.8	i	i	i	i	92.8
CCOC(=O)C1(CCOc2ccccc2)CCN(Cc2ccc(O)c(Cl)c2)CC1	i	i	i	i	i	nt	nt
Cc1sc2ncnc(NCC(c3ccccc3)N(C)C)c2c1C (centres undefined)	i	i	i	i	i	nt	nt
O=C(COC(=O)/C=C/c1ccccc1[N+](=O)[O-])Nc1ccc(S(=O)(=O)N2CCOCC2)cc1	i	i	i	i	i	nt	nt
COc1ccc(C(CNC(=O)Cc2ccc3ccccc3c2)N(C)C)cc1 (centres undefined)	i	36.7	i	i	i	i	i
C/C=C(\C)CN1CCC(n2nccc2NC(=O)CCc2ccccc2)CC1	i	20.3	i	i	i	i	i
COc1ccc(CNC[C@@H](CCCCN(C)Cc2ccc(OC)cc2)N2C[C@H](c3ccccc3)N(CCc3ccc(Cl)c(Cl)c3)C(=O)C2=O)cc1	i	81.2	i	21.2	i	126.9	32.8
CCOc1ccc(/C=N/NC(=O)CC(=O)Nc2ccc(Cl)c(Cl)c2)cc1	i	21.2	i	i	i	i	i
CCOC(=O)C1(CCOc2ccccc2)CCN(Cc2ccc3c(c2)OCCO3)CC1	i	25.0	i	i	i	44.2	i
Cc1ccc(S(=O)(=O)N(CC(=O)NCCSc2ccccn2)c2ccc(C)c(C)c2)cc1	i	i	i	i	i	nt	nt
O=C1CC(c2ccco2)Sc2ccccc2N1 (centres undefined)	i	i	i	i	i	nt	nt
COc1ccc(C2Nc3ccccc3C(=O)N2Cc2ccco2)cc1COc1ccc(NC(C)=O)cc1 (centres undefined)	i	117.5	i	i	i	68.5	i
S=C(NCCc1ccccc1)N1CCN(C23CC4CC(CC(C4)C2)C3)CC1	i	20.3	i	i	i	i	i
SMILES	HTR5A inv ctr	OPRM1-OPRD1 ag	A1 inh	HTR5A ag ctr	MOR-DOR inv ag	MOR-DOR ag conf	HTR5A ag ctr2
O=[N+]([O-])c1ccc(N2CCN(CCO)CC2)cc1Sc1ccccn1	i	i	i	i	i	nt	nt
Cc1ccccc1NC(=O)C(=O)c1cn(C)c2ccccc12	i	23.9	i	i	i	i	i
CCN1CCN(c2ccc([N+](=O)[O-])c(Sc3nc4ccccc4[nH]3)c2)CC1	i	76.0	i	i	i	69.0	i
COc1ccc(NC(=O)c2cccs2)cn1	i	i	i	i	i	nt	nt
O=C(Nc1ccc(Cl)c(Cl)c1)N(CCCN1CCOCC1)Cc1cccs1	i	27.3	i	i	i	i	i
COc1ccccc1NC(=O)Nc1cc(C(C)C)ccc1C	i	i	nt	i	i	nt	nt
COc1ccc(C2Nc3ccccc3C(=O)N2c2ccc(F)cc2)cc1CSc1ccccn1 (centres undefined)	i	37.6	i	i	i	46.5	i
CC1(c2ccccc2)CC(C)(C)N2C(=O)C3(C(C#N)=C(N)Oc4cc(O)ccc43)c3cccc1c32 (centres undefined)	i	20.4	i	i	i	47.4	i
CCOC(=O)C1CCCN(C(=O)COc2ccc(C(=O)c3ccccc3)cc2)C1 (centres undefined)	i	i	nt	i	i	nt	nt
CC(C)(C)NC(=O)NC(=O)COC(=O)c1ccc2c(c1)S(=O)(=O)N=C1CCCCCN12	i	i	i	i	i	nt	nt
O=C(NC(=S)Nc1ccc(-c2ccc(CO)o2)cc1)c1cccs1	nt	nt	i	nt	nt	nt	nt
O=C(O)c1cccnc1SCC(=O)N1CCCCCC1	i	i	i	i	i	nt	nt
COc1ccc(OCC(=O)Nc2ccc(S(=O)(=O)N3CCCCC3)cc2)cc1	i	i	i	i	i	nt	nt
Cc1ccc(NC(=O)C(C)SCc2nc3sc4c(c3c(=O)[nH]2)CCCC4)nc1 (centres undefined)	i	i	i	i	i	nt	nt
Cc1cccc(N2CCN(C(=O)c3cc(COc4ccc(F)c(F)c4)on3)CC2)n1	i	i	i	i	i	nt	nt
CCNS(=O)(=O)c1ccc(NC(=O)Nc2ccc3c(c2)OCO3)cc1	i	110.6	i	i	i	72.7	i
CCOC(=O)C1(CCOC)CCN(Cc2ccccc2-c2ccco2)CC1	i	129.6	i	i	i	32.7	i
C/C=C(\C)CN1CCC(n2nccc2NC(=O)CCOc2ccccc2)CC1	i	i	i	i	i	nt	nt
CCOC(=O)C1(CCOc2ccccc2)CCN(Cc2cc(OC)ccc2OC)CC1	i	52.5	i	i	i	i	16.9
Cc1ccc(C(=O)NC(O)C(Cl)Cl)cc1 (centres undefined)	i	i	i	i	i	nt	nt
Cc1nc(NCC(c2ccccc2)N(C)C)c2c(C)c(C)sc2n1 (centres undefined)	i	37.4	i	i	i	47.8	i
COc1ccc(C(=O)N2CCN(C(=O)C3CCCO3)CC2)cc1[N+](=O)[O-] (centres undefined)	i	i	i	i	i	nt	nt
COc1ccc(-n2cc(-c3ccccc3)c3c(N4CCN(CCO)CC4)ncnc32)cc1	i	i	i	i	i	nt	nt
O=C(c1sc2ccccc2c1Cl)N(Cc1cccs1)C1CCS(=O)(=O)C1 (centres undefined)	i	161.8	i	i	i	i	i

Source: PubChem
